Screening results: PubChem BioAssay, several laboratories
PKA-R1A activ: activates the PKA-R1A holoenzyme complex; 340,000 tested, 0.083% active; AID 504707; PKA-R1A dissociation, Cy5-IP20 fluorescence polarization; scaled: DMSO 0%, 113 µM cGMP 100%; activation, % at 11.4 µM; P00514+P68181;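 active = percent activation above the mean of all tested compounds plus 3 SD, cut at about 19% in these data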;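 also: higher means more PKAc released from R1A so a rise in polarization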
PG9 binder: binds the HIV-1 gp120 antibody PG9. TR-FRET gp120-PG9 antibody binding. inhibition, % at 6.7 µM. 360,000 tested, 0.43% active. AID 624416; in the data active = inhibition above about 8.5%
Rev-erbA mod: modulators of human Rev-erb alpha DNA binding | activity, % at 10 µM | AID 1259318 | 370,000 tested, 0.79% active | P20393 | Rev-erbα–FITC-DNA binding, fluorescence polarization, 90 min;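 active = activity above about 14%, limit read from the data; passing the limit was not always enough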;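 also: 0% = DMSO wells with 35 nM protein and 100% = DMSO wells with 750 nM protein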
PKA-R2B activ: PKA-R2B complex activation. 340,000 tested, 0.079% active. P22694+P31323. PKA-R2B holoenzyme dissociation, Cy5-IP20 fluorescence polarization; R2B truncated from residue 108, S112A mutant; 0% DMSO only, 100% 113 µM cGMP. AID 504700. activation, % at 11.4 µM;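 active = activation above a cutoff set at the mean over all compounds plus 3 SD, cut at about 18% in these data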;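 also: higher means more holoenzyme dissociation and a rise in polarization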
R1A FP artifact: FP assay interference, PKA-R1A counter-screen | shares compounds with PKA-R1A activ | Cy5-IP20 peptide alone, fluorescence polarization artifact counterscreen | activation, % at 11.4 µM | 280 tested, 7% active;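 active = mean activation over triplicate runs exceeds the adjusted cutoff derived for the parent primary screen, cut at about 19% in these data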;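 also: no PKA protein present so any polarization rise reflects compound interference; 0% = tracer peptide mix alone and 100% = mix with added PKA catalytic subunit; higher means stronger polarization artifact and likely false positive in parent screen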
PKA-R1A confirm: confirmation of PKA-R1A complex activators | shares compounds with PKA-R1A activ | Cy5-IP20 fluorescence polarization, PKA-R1A holoenzyme dissociation | activation, % at 11.4 µM | 280 tested, 9% active | AID 504800;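 active = mean activation over replicate wells exceeds the adjusted hit threshold taken from the earlier primary screen, cut at about 20% in these data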;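 also: 0% = holoenzyme mix with DMSO only and 100% = cGMP-activated control wells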
Target sequence (P00514 whole entry, looked up): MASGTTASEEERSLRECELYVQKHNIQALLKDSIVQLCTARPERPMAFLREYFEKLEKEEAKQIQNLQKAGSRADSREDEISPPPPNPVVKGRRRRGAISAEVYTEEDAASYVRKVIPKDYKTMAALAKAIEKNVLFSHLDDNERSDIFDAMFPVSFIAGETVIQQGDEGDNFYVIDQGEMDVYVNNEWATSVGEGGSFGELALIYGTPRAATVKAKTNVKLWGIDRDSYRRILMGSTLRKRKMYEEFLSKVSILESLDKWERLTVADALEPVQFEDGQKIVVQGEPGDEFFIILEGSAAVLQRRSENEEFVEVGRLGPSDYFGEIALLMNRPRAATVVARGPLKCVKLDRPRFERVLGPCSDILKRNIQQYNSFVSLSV
PG9 bind confirm: confirmation of small molecules binding HIV-1 gp120 antibody PG9 | shares compounds with PG9 binder | TR-FRET PG9 antibody binding, biochemical | inhibition, % at 6.7 µM | 1,500 tested, 90% active | AID 651571; in the data active = inhibition above about 9%
PGV04 Ab binding: counter-screen for PG9 binders: binding control antibody PGV04; 1,500 tested, 95% active; AID 651604; shares compounds with PG9 binder; inhibition, % at 6.7 µM; TR-FRET PGV04 antibody-gp120 binding, biochemical; in the data active = inhibition above about 9.5%
PG9 binder DR: small molecules binding HIV-1 gp120 antibody PG9; shares compounds with PG9 binder; TR-FRET PG9 antibody-gp120 binding inhibition; IC50, µM; 95 tested, under 10 active; AID 651848; in the data active = IC50 below about 10 µM
PGV04 DR counter: PGV04 binding, dose response counter-screen. 95 tested, 20% active. TR-FRET binding to control antibody PGV04. AID 651937. IC50, µM. shares compounds with PG9 binder
PG126 DR counter: binds control antibody PG126 in PG9 counter-screen; shares compounds with PG9 binder; TR-FRET binding to antibody PG126, counterscreen; IC50, µM; 95 tested, 20% active; AID 651939
* = called active by the depositor; i = inactive; · = not tested or not shown. Shown are actives, neighbours in structure and some others; about 1.2% of the full set was active somewhere. Rule as the data show it, unless noted: active = IC50 below about 9 µM; inactive = the rest.

SMILES	PKA-R1A activ	PG9 binder	Rev-erbA mod	PKA-R2B activ	PG9 bind confirm	PGV04 Ab binding	others
CCc1cccc(NC(=O)C2CCN(S(=O)(=O)c3ccc4[nH]c(=O)ccc4c3)CC2)c1	0	4	5	9	·	·
O=C(CCC(=O)c1ccccc1)Nc1ccc(C(=O)O)cc1	19*	-1	3	-1	·	·	R1A FP artifact=1;PKA-R1A confirm=-1
COCCNC(=O)c1c[nH]c2ccc(S(=O)(=O)Nc3ccc(F)cc3F)cc2c1=O	3	9.3*	-7	5	22*	22*	PG9 binder DR=>67;PGV04 DR counter=>67;PG126 DR counter=>67
COc1cccc(C(=O)Nc2nnc(SCC(=O)Nc3ccc(NC(C)=O)cc3)s2)c1	20*	-1	0	5	·	·	R1A FP artifact=1;PKA-R1A confirm=-3
O=C(CCNC(=O)c1ccc(Cl)cc1)Nc1ccc(Cl)cc1F	-12	-4	7	-7	·	·
CC(=O)O[C@]1(C(C)=O)CCC2C3C=C(Cl)C4=CC(=O)CC[C@]4(C)C3CC[C@@]21C (stereo not given in full)	·	·	4	·	·	·
COC(=O)[C@]12C[C@H](CC(=O)N3CCN(C(=O)c4ccco4)CC3)C(=O)N(CCc3ccc(OC)c(OC)c3)C1=C[C@H](C1CCCC1)O[C@@H]2C	·	·	-2	·	·	·
COC(=O)c1ccc(NC(=O)c2ccc(NC(=O)c3ccco3)cc2)cc1	0	19*	3	13	17*	11*	PG9 binder DR=i;PGV04 DR counter=>67;PG126 DR counter=>67
CN(C)CCN1C(=O)C(O)=C(C(=O)c2cc3ccccc3o2)C1c1cccc(Br)c1 (stereo not given)	6	31*	6	2	38*	47*
Cc1cccc(NC(=O)CNC(=O)CCc2nc3sc4c(c3c(=O)[nH]2)CCCC4)c1C	-5	22*	-16	1	21*	40*
CCC[C@H]1[C@@H](N)CC[C@@]23CCCN2C(=O)CCC[C@@H]13	·	·	-6	·	·	·
COc1cc2c(cc1OC)CN(C(=O)C(CCSC)NS(=O)(=O)c1ccc(C)cc1)CC2 (stereo not given)	20*	0	-2	-10	·	·	R1A FP artifact=-1;PKA-R1A confirm=-2
N#Cc1ccc(OC[C@@H](O)CN2CCC(C(O)(c3ccccc3)c3ccccc3)CC2)cc1	·	·	2	·	·	·
Cn1nnnc1SCc1cccc2ccccc12	-8	-1	5	-4	·	·
Cc1cc(N2C(=O)C(O)=C(C(=O)c3cc4ccccc4o3)C2c2cccs2)no1 (stereo not given)	-1	9.3*	0	1	28*	46*
O=S(=O)(c1ccc2c(c1)OCCO2)N1CCC(c2nc3ccc(Cl)cc3[nH]2)CC1	-6	-2	-2	14	·	·
COC(=O)[C@]12C[C@H](CC(=O)N3CCCC3)C(=O)N(CCc3ccc(OC)c(OC)c3)C1=C[C@H](C1CCCC1)O[C@@H]2C	·	·	1	·	·	·
C=CCN(CC#Cc1ccc(C)cc1)Cc1ccc(OC)cc1OC	·	·	4	·	·	·
COc1cccc(C2/C(=C(\O)c3ccc(OC)c(OC)c3)C(=O)C(=O)N2c2cc(C)on2)c1 (stereo not given)	7	14*	1	-3	25*	34*
COc1ccc(OC)c(C2C(C(=O)c3ccco3)=C(O)C(=O)N2CCN2CCOCC2)c1 (stereo not given)	19*	-1	-5	2	·	·	R1A FP artifact=2;PKA-R1A confirm=3
O=C(Cn1nnc(-c2ccc(N3CCOCC3)cc2)n1)c1ccccc1	·	·	-3	·	·	·
O=S(=O)(Nc1cccnc1)c1ccc(Br)c2ccccc12	-6	15*	5	-8	24*	30*
